Experimental data from PubChem BioAssay (NCI).
Values joined by “and” are separate entries in the source; they are usually repeats but may differ in a detail not shown here. Equal entries are not always repeated. This is part of a sample that, as a whole, favours compounds with a hit. Of some 83,000 tested, about 20% had one in any assay.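 Testing used 96-well plates and a 48-hour single-concentration exposure. Example: -40 means 40% of the starting cells died.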 Values without a mark were called inactive. Active and inactive are the calls of the source. How the source made its calls: active means growth percent below 10; inactive means the rest.

Experiments:
Assay in all cases: NCI-60 one-dose screen, 48 h (100 = growth as untreated, 0 = no growth, -100 = all killed)
Details in all cases: 10 µM unless noted
[1] = tested on: NCI-H23 lung
[2] = tested on: NCI-H226 lung
[3] = tested on: NCI-H322M lung
[4] = tested on: HOP-62 NSCLC
[5] = tested on: NCI-H460 lung
[6] = tested on: HOP-92 NSCLC
[7] = tested on: NCI-H522 lung
[8] = tested on: A549/ATCC NSCLC
[9] = tested on: 786-0 renal
[10] = tested on: COLO 205 colon
[11] = tested on: DU-145 prostate
[12] = tested on: K-562 leukemia
[13] = tested on: MALME-3M melanoma
[14] = tested on: MDA-MB-231 breast
[15] = tested on: RXF 393 renal
[16] = tested on: SF-268 CNS
[17] = tested on: SF-295 CNS
[18] = tested on: SF-539 CNS
[19] = tested on: UACC-257 melanoma
[20] = tested on: M14 melanoma

| Compound | growth [1] | growth [2] | growth [3] | growth [4] | growth [5] | growth [6] | growth [7] | growth [8] | growth [9] | growth [10] | growth [11] | growth [12] | growth [13] | growth [14] | growth [15] | growth [16] | growth [17] | growth [18] | growth [19] | growth [20] |
| --- | --- | --- | --- | --- | --- | --- | --- | --- | --- | --- | --- | --- | --- | --- | --- | --- | --- | --- | --- | --- |
| N=C1/C(=C2\NC3C=CC=CC3S2)C(c2ccc(Cl)cc2)C2C(=O)N(c3ccccc3)C(=S)N12 (stereo not drawn) | 97.4% | 91.6% | 101% | 105% | 107% | 102% | 101% | 100% | 101% | 113% | 114% | 102% | 100% | 102% | 95.7% | 99.5% | 103% | 99.4% | 107% | 102% |
| O=C1OCC2=C1C(c1cccc(C(F)(F)F)c1)c1cc3c(cc1N2CCO)CCC3 (stereo not drawn) | 25.7% | 40.2% | 45% | 15.9% | 3.4% (active) | 64.2% | -18.4% (active) | 12.4% | 17% | -55.2% (active) | -6.77% (active) | 7.05% (active) | 43.9% | 28.4% | 49.7% | 17.3% | 1.03% (active) | -15.6% (active) | 67.8% | 0.275% (active) |
| CCCCn1c(C(=O)c2c[nH]c3ccccc23)n[nH]c1=S | 92.6% | 92.5% | 96.7% | 86% | 98.7% | 89.4% | 83.3% | 92.3% | 102% | 106% | 104% | 76.1% | 111% | 96.4% | 107% | 96.9% | 103% | 102% | 94.8% | 92.4% |
| CC(=O)OC[C@]12CCC(C)(C)C=C1[C@H]1CC[C@@H]3[C@@]4(C)CCCNC(C)(C)[C@@H]4CC[C@@]3(C)[C@]1(C)CC2 | 65% | 77.9% | 98.9% | 91.8% | 49.4% | 83% | 39.4% | 83% | 82.2% | 1.01% (active) | 87.4% | 14.2% | 41.9% | 82.1% | 89.2% | 81.2% | 100% | 95.2% | 31.9% | 64.8% |
| CC(=O)N1N=C(c2ccc(Nc3nc(Nc4ccc(F)cc4)nc(Nc4ccc(Cl)cc4)n3)cc2)CC1c1ccc(N(C)C)cc1 (stereo not drawn) | 52.2% | 42.3% | 79.6% | 109% and 58.6% | 44.9% | 22.5% | 47.8% | 30.3% | 113% and 44.1% | 51.2% | 5.71% (active) | 23.8% | 62.7% | 51% | – | 68.8% | 1.56% (active) | 67.9% | 46.8% | 41.4% |
| COc1ccc(-c2nc(Cl)c3c(C)nn(-c4ccc(F)cc4)c3n2)cc1 | 97.1% | 103% | 105% | 104% | 108% | 101% | 97.3% | 90.4% | 105% | 110% | 111% | 100% | 115% | 106% | 122% | 106% | 107% | 111% | 91.9% | 100% |
| O=C1CCCCN1CCCCC#Cc1cccc(C#Cc2cccnc2)c1 | 88.5% | 78.1% | 180% | 114% and 98.7% | 73% | 31.9% | 75.7% | 81% | 116% and 89.9% | 83.5% | 109% | 26.9% | 249% | 65.3% | – | 83.2% | 79.9% | 91.8% | 84.4% | 105% |
